The results in this text go back to ChEMBL document CHEMBL3433997, “St. Jude Leishmania screening dataset” (2016).

Assay type in all cases: functional
The target in assay [1] is Solute carrier family 2, facilitated glucose transporter member 1 (Homo sapiens) (UniProt P11166). As to the kind of experiment: ST_JUDE_LEISH: Cytotoxicity at 2uM final concentration against transgenic Leishmania Mexicana promastigotes LmGLUT1 that are glucose transport deficient and complemented with the human glucose transporter GLUT1. Activity is measured by DNA content using SYBR green in vitro.

Assay [2] addresses Hexose transporter 1 (Plasmodium falciparum) (UniProt O97467). In words: ST_JUDE_LEISH: Cytotoxicity at 2uM final concentration against transgenic Leishmania Mexicana promastigotes LmPfHT that are glucose transport deficient and complemented with the Plasmodium falciparum hexose transporter. Activity is measured by DNA content using SYBR green in vitro.
For assay [3], the target named is Glucose transporter (Leishmania mexicana) (UniProt O61059). In words: ST_JUDE_LEISH: Cytotoxicity at 2uM final concentration against transgenic Leishmania Mexicana promastigotes LmGT2 that are glucose transport deficient and complemented with the L. Mexicana glucose transporter 2. Activity is measured by DNA content using SYBR green in vitro.

Solute carrier family 2, facilitated glucose transporter member 1 (Homo sapiens), sequence (P11166 whole entry): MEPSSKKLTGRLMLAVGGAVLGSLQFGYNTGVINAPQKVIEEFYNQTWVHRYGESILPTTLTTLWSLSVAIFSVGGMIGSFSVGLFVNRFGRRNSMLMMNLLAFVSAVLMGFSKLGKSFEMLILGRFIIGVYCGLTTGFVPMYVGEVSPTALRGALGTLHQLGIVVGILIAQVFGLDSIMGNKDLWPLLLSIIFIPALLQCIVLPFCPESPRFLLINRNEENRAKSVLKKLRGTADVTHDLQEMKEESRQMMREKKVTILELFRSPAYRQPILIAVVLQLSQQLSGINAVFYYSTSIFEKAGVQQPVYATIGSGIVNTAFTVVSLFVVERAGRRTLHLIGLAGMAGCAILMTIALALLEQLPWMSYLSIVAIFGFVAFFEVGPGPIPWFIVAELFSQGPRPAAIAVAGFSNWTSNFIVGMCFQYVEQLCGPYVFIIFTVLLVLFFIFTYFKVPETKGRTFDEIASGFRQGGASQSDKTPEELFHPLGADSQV

As usually defined, the inhibition is the relative decrease from the control value, in per cent. For `Cc1cc(N/N=C/c2cccc([N+](=O)[O-])c2)c2ccc(F)cc2n1`, the inhibition in assay [1] turned out to be 3.46%; in assay [2], 2.8%; in assay [3], 0.94%.
With `Cc1sc2nc(CSc3ccccc3)nc(N3CCN(CC(=O)N4CCCC4)CC3)c2c1C`, the inhibition in assay [1] was determined as 5.03%; in assay [2], 5.88%; in assay [3] it was 1.41%.
Consider `COc1ccc2ncn(-c3ccc(C(N)=O)c(OCc4ccccc4C(F)(F)F)c3)c2c1`, for which the inhibition is -0.54% in assay [1], -1.32% in assay [2] and -3.42% in assay [3].
For the compound `Cc1ccc2[nH]c(C3CCCNC3)c(-c3ccncc3)c2c1` (stereo not given), the inhibition came to 9.43% in assay [1], 9.43% in assay [2] and 8.51% in assay [3].
Turning to `OCC1CCN(Cc2cccc(-c3cccc(-c4nc5cc(C(F)(F)F)ccc5[nH]4)c3)c2)CC1`, the results for the inhibition in assay [1], in assay [2] and in assay [3] were 2.74%, 0.35% and 0.14%, respectively.
In the case of `Cc1ccc(OCCCON2C(=N)N=C(N)NC2(C)C)cc1C`, the inhibition in assay [1] was determined as 2.79%; in assay [2], 2.67%; in assay [3] it was 1.46%.
For `CC(C)(CN)c1nc(-c2ccc(Br)c(O)c2)c(-c2ccncc2)[nH]1` the same measures were 1.39%, 1.51% and 2.58%.
As to `COCCn1c(Sc2ccc(C#N)c([N+](=O)[O-])c2)nnc1-c1ccc(N(C)C)cc1`, the inhibition was found to be 13% in assay [1], 13.5% in assay [2] and 11.7% in assay [3].
In the case of `Cc1cc(N(C)C)nc(Nc2ccc(NC(=O)c3ccccc3C)cc2)n1`, the inhibition in assay [1] came out at 11.4%; in assay [2], 17.1%; in assay [3], 5.05%.
In the case of `c1ccc(C23NC(=Nc4nc5ccccc5[nH]4)NC2(c2ccccc2)NC(=Nc2nc4ccccc4[nH]2)N3)cc1` (stereo not given), the values for the inhibition in assay [1], in assay [2] and in assay [3] were 3.64%, 3.18% and 5.58%, respectively.
For `NCC1CCCN1Cc1ccc(-c2ccc(-c3nc4cc(C(F)(F)F)ccc4[nH]3)s2)cc1` (stereo not given), in that order: 1.42%, -0.28% and -0.19%.
For `CCCCCCn1c(Sc2ccc(C#N)c([N+](=O)[O-])c2)nnc1-c1cccs1` the same measures were 5.52%, 6.91% and -0.09%.
As for `CCCC1(NC[C@@H](O)[C@H](Cc2ccccc2)NC(=O)c2cc(NCC)cc(N3CCCCS3(=O)=O)c2)CCCC1`, the results for the inhibition in assay [1], in assay [2] and in assay [3] were 4.97%, 5.31% and 3.48%, respectively.
For `COCCN(CCOC)c1ncc(-c2ccsc2)c(-c2nc(C)c(C)s2)n1` the same measures were -1.28%, 0.1% and 1.83%.
For `OCC1CCN(Cc2ccc(-c3cccc(-c4nc5cc(F)ccc5[nH]4)c3)cc2)CC1` the same measures were -1.93%, -1.06% and -1.42%.
For `COc1ccccc1N1CCN(CCCCN(C(=O)Nc2cccc(Cl)c2)C(=O)Nc2cccc(Cl)c2)CC1` the same measures were 10.6%, 8.66% and 10.6%.
Turning to `CCC(C)NC(=O)Nc1ccc(-c2cccc(-c3nc4cc(C(F)(F)F)ccc4[nH]3)c2)cc1` (stereo not given), the inhibition in assay [1] was 9.64%; in assay [2], 8.86%; in assay [3], 4.56%.
In the case of `O=C(NCCCCN1CCC(c2ccc3c(c2OCCCO)CCCC3)CC1)c1ccc(-c2ccc(C(F)(F)F)cc2)cc1`, the inhibition in assay [1] turned out to be 1.13%; in assay [2], 3.02%; in assay [3], 2.9%.
For the compound `Fc1ccc2nc(Nc3nc(-c4ccccn4)cs3)sc2c1`, the inhibition in assay [1] worked out at 20.7%; in assay [2], 10.8%; in assay [3], 0.2%.
In the case of `COc1ccc(CC2(c3ccc(F)cc3)N=C(N)N(CCCc3ccc(F)c(F)c3)C2=O)cc1` (stereo not given), the inhibition in assay [1] amounted to 2.06%; in assay [2], 5.53%; in assay [3], 3.88%.
For `COC(=O)C(Cc1ccccc1)C(CSCc1ccc(OC)cc1)C(=O)N[C@@H](C(=O)OC(C)(C)C)c1ccc(C(C)(C)C)cc1` (stereo not given in full), in that order: 4.24%, 4.41% and 5.18%.
In the case of `COCCNCc1cccc(-c2ccc3nccc(Nc4cc(O)ccc4C)c3c2)c1`, the inhibition is 3.68% in assay [1], 4.21% in assay [2] and 4.38% in assay [3].
For `COc1ccc2nccc([C@@H](O)CN3CCC(NCc4cc5cccc(O)c5c(=O)[nH]4)CC3)c2c1` the same measures were 13.7%, 31.5% and 1.42%.
On to `CCOC(=O)c1ccc(NC(=O)Nc2ccc(Cn3ncc(N4CCCNCC4)c(Cl)c3=O)cc2)cc1`, for which the inhibition came to 8.8% in assay [1], 12.6% in assay [2] and 7.11% in assay [3].
On to `O=[N+]([O-])c1ccc(/C=N/O)nc1`, for which the inhibition in assay [1] came out at 88.1%; in assay [2], 91.2%; in assay [3] it was 84.6%.
